For 40 compounds, growth results are on record in PubChem BioAssay (NCI).

The panel holds about 83,000 compounds, 20% with a hit somewhere; the sample as a whole holds those more often.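 96-well plates, one dose, 48 hours. Percent growth reported; active if below 10.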 Values without a mark were called inactive. Active and inactive are the calls of the source.

The test system of this test is HL-60(TB) leukemia. Put plainly: NCI-60 one-dose screen, 48 h (100 = growth as untreated, 0 = no growth, -100 = all killed). Particulars: 10 µM unless noted.
Consider `COc1cc(/C=C\c2cc(/C=C\c3ccc(O)c(OC)c3)n(C(=O)CNc3ccc(Cl)cc3)n2)ccc1O`, for which the growth is -11.6% (active).

As to `N[C@@H]1CCC[C@H]1NCCCCN1C(=O)c2cccc3cc([N+](=O)[O-])cc(c23)C1=O`, the growth is 30.5%.

With `CCCCCCCCCc1cc[n+](CC(=O)c2ccc([N+](=O)[O-])cc2)cc1`, the growth is -40.4% (active).

`O=C1OC(c2ccc(-c3ccccc3)cc2)=C/C1=C/C=C/c1ccccc1`: the growth is 90.5%.

As for `COc1cccc(/C(C#N)=C/c2nc3c(N4CCOCC4)nc(Cl)nc3n2C)c1`, the growth is -32% (active).

For `Brc1ccc(Cn2nnnc2-c2ccn(-c3ccccc3)n2)cc1`, the growth is 69.1%.

On to `CO[C@H]1/C=C(/C)CCC[C@H](C)[C@H](O)[C@@H](C)C(=O)C(C)(C)[C@@H](O)CC(=O)O[C@@H]1/C(C)=C/c1csc(C)n1`, for which the growth was 24.3%.

Turning to `O=P(O)(O)OCC1OC(n2cnc3c(NCc4ccccc4)ncnc32)C(O)C1O` (stereo not given), the growth is 26.8%.

Consider `O=C1NCCc2c1noc2-c1ccccc1`, for which the growth was 102%.

Take `Cc1cc(=O)oc2cc(Oc3nc(Br)cn4c(Br)cnc34)ccc12`: the growth is 30.8%.

On to `Cc1ccc(Cc2cnc(NC(=O)CN3C(=O)/C(=C\c4ccccc4)SC3=S)s2)cc1`, for which the growth was 99.6%.

Regarding `Clc1nc(Cl)c2ncn(-c3ccccc3)c2n1`, the growth was 46.1%.

Turning to `COc1ccc(/C=C/c2nc(N3CCOCC3)c3nc(Cl)c(Cl)cc3n2)cc1OC`, the growth was 91.9%.

With `Cc1ccc(-c2nc(C(Cl)Cl)n3nc(-c4ccccc4)cc3n2)cc1`, the growth was 61.3%.

For the compound `CCCCCCCCCCCCCCCCCCNCc1ccc(Cl)cc1`, the growth was -65.8% (active).

As for `COCC(=O)NNc1[nH]c(-c2ccc(OC)cc2)cc1C#N`, the growth was 6.53% (active).

As for `C/C(CC(=O)NNc1ccc([N+](=O)[O-])cc1)=N\Nc1ccc([N+](=O)[O-])cc1`, the growth was 28.8%.

As to `O=[N+]([O-])c1ccc(-c2cc(-c3ccc(Nc4nc(Nc5ccc(Cl)cc5)nc(Nc5ccc(Cl)cc5)n4)cc3)no2)cc1`, the growth is -63% (active).

As to `O=C1C=CC(=O)N1C1c2ccccc2-c2ccccc21`, the growth was 77.7%.

As to `CN(C)C(=S)N/N=C\C=N/NC(=S)N(C)C`, the growth is -23% (active).

Turning to `O=C(CN1C(=O)/C(=C/c2ccc(Cl)cc2)SC1=S)NCCCN1CCOCC1`, the growth was 98.7%.

Consider `COc1ccc(CCNc2nc(SC)nc(-c3cccc([N+](=O)[O-])c3)c2C#N)cc1OC`, for which the growth was 120%.

Regarding `COc1ccc(C(=O)c2cc3c(N)c(C(=O)Nc4ccc(C)cc4)sc3nc2C)cc1`, the growth was 7.74% (active).

Consider `COc1cc2c(c(OC)c1OC)-c1ccc(N)c(=O)cc1[C@@H](NC(C)=O)CC2`, for which the growth was 3.69% (active).

For the compound `Cc1cccnc1NC(=S)Nc1ncccc1C`, the growth is 136%.

In the case of `O=[N+]([O-])c1ccc([I+]c2ccccc2)cc1`, the growth was 21.5%.

Take `Cc1ccc(C(=O)c2ccc(CC(=O)N=Nc3c(O)[nH]c4ccc(Br)cc34)n2C)cc1`: the growth was 89.4%.

Consider `COC1=CC(c2ccc[nH]2)=N/C1=C\c1[nH]c(C)c(C(=O)Oc2ccccc2)c1C`, for which the growth was 11.4%.

Take `C=C1CC2(OC1=O)C(=O)N(CCCCCCCCCCCCN1C(=O)C3(CC(=C)C(=O)O3)c3ccccc31)c1ccccc12` (stereo not given): the growth was 45.5%.

With `Nc1ncnc2c1N=C(c1ccc3c(c1)OCO3)CC(c1ccc([N+](=O)[O-])cc1)N2` (stereo not given), the growth is 88.7%.

Consider `CSc1nc(=O)n(Cc2ccc(F)cc2)c(=O)n1Cc1ccc(C)cc1`, for which the growth is 90%.

As for `Nc1ccc(C(OC(=O)c2cc3ccccc3c(Cc3c(O)c(C(=O)OC(c4ccc(N)cc4)(c4ccc(N)cc4)c4ccc(N)cc4)cc4ccccc34)c2O)(c2ccc(N)cc2)c2ccc(N)cc2)cc1`, the growth was 4.23% (active).

With `O=C(NCc1cccnc1)/C(=C\c1ccc(Br)cc1)S(=O)(=O)c1ccccc1`, the growth is 17.4%.

As for `CN(C)CCC(=O)c1ccc([N+](=O)[O-])cc1`, the growth is 114%.

In the case of `COc1cc(Br)c(OC)cc1Br`, the growth was 109%.

As to `COc1cc2ncnc(Oc3ccc(NC(=O)Nc4ccc(C5(C#N)CCCC5)cc4)c4ccccc34)c2cc1OC`, the growth is 72.6%.

Regarding `COc1c(O)c2c3c(c1OC)-c1ccccc1CC3N(S(=O)(=O)c1ccc(C)cc1)CC2` (stereo not given), the growth was 5.73% (active).

Consider `CCOc1ccc(/C=C/C(=O)c2ccccc2)cc1`, for which the growth was 70.3%.

In the case of `CCCc1cc2cc(-n3nc(C)c4c3CC(C)(C)CC4=O)cc(NC3CCC(O)CC3)c2c(=O)[nH]1` (stereo not given), the growth is 2.27% (active).

For the compound `CSc1nc2ncc([N+](=O)[O-])c(=O)n2[nH]1`, the growth is 106%.
